The source of these data is PubChem BioAssay (NCI).

Compounds without any hit were thinned out: in the full panel of roughly 83,000, 20% have a hit.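 Results are percent growth after 48 hours of single-concentration exposure. 100 means growth as in untreated cells, lower positive values show inhibition; negative values down to -100 show cell death.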 Values without a mark were called inactive. Active and inactive are the calls of the source. The calls were made as follows: active = growth percent below 10; inactive = the rest.

Among the test systems are EKVX NSCLC; SN12C renal; UO-31 renal; TK-10 renal; ACHN renal; CAKI-1 renal; A498 renal; CCRF-CEM leukemia; MOLT-4 leukemia; SR leukemia; RPMI-8226 leukemia; OVCAR-8 ovarian; OVCAR-5 ovarian; OVCAR-4 ovarian; SK-OV-3 ovarian; IGROV1 ovarian; OVCAR-3 ovarian; HS 578T breast; NCI/ADR-RES ovarian; SK-MEL-2 melanoma.
Holding throughout (experiment): NCI-60 one-dose screen, 48 h (100 = growth as untreated, 0 = no growth, -100 = all killed)
Conditions in all cases: 10 µM

As to `CNC(=O)c1c(I)c(NC(C)=O)c(I)c(C(=O)O)c1I`, the growth was 126% in the experiment with EKVX NSCLC; 95.6% in the experiment with SN12C renal; 88.6% with UO-31 renal; 114% with TK-10 renal; 102% in the experiment with ACHN renal; 115% in the experiment on CAKI-1 renal. Moreover, the growth with A498 renal is 99.3%; in the experiment on CCRF-CEM leukemia, 104%; in the experiment on MOLT-4 leukemia, 110%; in the experiment on SR leukemia it was 104%; in the experiment with RPMI-8226 leukemia, 110%; with OVCAR-8 ovarian it was 103%. Moreover, the growth with OVCAR-5 ovarian is 113%; in the experiment with OVCAR-4 ovarian, 111%; in the experiment with SK-OV-3 ovarian, 104%; in the experiment on IGROV1 ovarian, 115%; in the experiment with OVCAR-3 ovarian it was 111%; in the experiment with HS 578T breast it was 110%. In the experiment with NCI/ADR-RES ovarian, the growth was 103%.

Regarding `CCC1NC(=O)c2cc(S(N)(=O)=O)c(Cl)cc2N1` (configuration not stated), the growth is 109% in the experiment with EKVX NSCLC; 94% in the experiment with SN12C renal; 98.8% with UO-31 renal; 106% in the experiment on TK-10 renal; 108% with ACHN renal; 104% in the experiment on CAKI-1 renal. Also, the growth with A498 renal was 110%; in the experiment on CCRF-CEM leukemia, 97.7%; in the experiment on MOLT-4 leukemia it was 113%; in the experiment on SR leukemia it was 103%; with RPMI-8226 leukemia, 109%; in the experiment with OVCAR-8 ovarian, 100%. Besides, the growth in the experiment on OVCAR-5 ovarian was 105%; with OVCAR-4 ovarian, 130%; in the experiment with SK-OV-3 ovarian, 118%; with IGROV1 ovarian, 120%; in the experiment with OVCAR-3 ovarian, 126%; in the experiment with HS 578T breast, 112%. For the same compound, the growth in the experiment on NCI/ADR-RES ovarian is 108%.

With `CN1C(C(=O)Nc2ccccn2)=C(O)c2sc(Cl)cc2S1(=O)=O`, the growth with EKVX NSCLC was 102%; in the experiment with SN12C renal it was 103%; in the experiment with UO-31 renal it was 78.8%; with TK-10 renal, 104%; in the experiment with ACHN renal it was 100%; in the experiment on CAKI-1 renal, 92.4%. For the same compound, the growth is 90.1% in the experiment on A498 renal; 87.4% in the experiment with CCRF-CEM leukemia; 110% in the experiment on MOLT-4 leukemia; 96.1% with SR leukemia; 94.5% in the experiment on RPMI-8226 leukemia; 95.9% in the experiment on OVCAR-8 ovarian. Besides, the growth is 104% in the experiment with OVCAR-5 ovarian; 106% with OVCAR-4 ovarian; 104% with SK-OV-3 ovarian; 99.6% in the experiment on IGROV1 ovarian; 105% with OVCAR-3 ovarian; 98.5% in the experiment on HS 578T breast. The growth in the experiment with NCI/ADR-RES ovarian was 95.4%.

Turning to `Nc1cc(-c2ccncc2)c[nH]c1=O`, the growth in the experiment with EKVX NSCLC is 84.1%; with SN12C renal it was 104%; with UO-31 renal, 82.5%; in the experiment on TK-10 renal, 99.9%; with ACHN renal, 102%; in the experiment with CAKI-1 renal it was 99.5%. Also, the growth is 73.3% in the experiment on A498 renal; 113% with CCRF-CEM leukemia; 77.4% in the experiment with MOLT-4 leukemia; 74.3% with SR leukemia; 109% with RPMI-8226 leukemia; 100% in the experiment on OVCAR-8 ovarian. Moreover, the growth with OVCAR-5 ovarian is 98.8%; in the experiment with OVCAR-4 ovarian, 106%; in the experiment with SK-OV-3 ovarian, 120%; with IGROV1 ovarian, 108%; with OVCAR-3 ovarian, 107%; in the experiment with HS 578T breast, 110%. The growth in the experiment on NCI/ADR-RES ovarian was 104%.

`COc1ccc(Nc2cnc3cc(NS(=O)(=O)c4ccc(C)cc4)ccc3n2)cc1`: the growth in the experiment on SK-MEL-2 melanoma was 65.5%; in the experiment on SN12C renal it was 85.9%; with TK-10 renal, 94.7%; in the experiment on ACHN renal it was 90.3%; in the experiment on CAKI-1 renal, 61.5%; in the experiment with A498 renal it was 77.9%. Also, the growth with CCRF-CEM leukemia was 90%; with MOLT-4 leukemia, 57.5%; with SR leukemia, 30%; with RPMI-8226 leukemia, 106%; in the experiment with OVCAR-8 ovarian, 82.1%; in the experiment on OVCAR-5 ovarian, 95.9%. For the same compound, the growth in the experiment with OVCAR-4 ovarian was 86.5%; in the experiment on SK-OV-3 ovarian it was 88%; with IGROV1 ovarian it was 65.5%; in the experiment on OVCAR-3 ovarian it was 79.8%; with HS 578T breast, 82.7%; in the experiment with NCI/ADR-RES ovarian it was 73.1%.

Consider `CC(=O)/C(=C/c1ccc(Br)cc1)C(=O)c1ccccc1`, for which the growth is 107% in the experiment on SK-MEL-2 melanoma; 69.1% in the experiment with SN12C renal; 57.4% in the experiment with UO-31 renal; 56.1% in the experiment with ACHN renal; 80.2% in the experiment with CAKI-1 renal; 91.6% in the experiment with A498 renal. The growth is -7.34% (active) with CCRF-CEM leukemia; -5.12% (active) in the experiment with MOLT-4 leukemia; -16.8% (active) in the experiment with SR leukemia; -26.3% (active) with RPMI-8226 leukemia; 63.7% in the experiment on OVCAR-8 ovarian; 86.6% in the experiment with OVCAR-5 ovarian. Further, the growth is 81.4% in the experiment with OVCAR-4 ovarian; 120% in the experiment with SK-OV-3 ovarian; 74% with IGROV1 ovarian; 81.9% in the experiment on OVCAR-3 ovarian; 90.7% with HS 578T breast; 85.8% with NCI/ADR-RES ovarian.

In the case of `Cc1nc2n(c(=O)c1CCN1CCC(c3noc4cc(F)ccc34)CC1)CCC[C@@H]2O`, the growth is 92.8% with EKVX NSCLC; 101% in the experiment on SN12C renal; 80% in the experiment on UO-31 renal; 109% in the experiment on TK-10 renal; 95.9% with ACHN renal; 102% with CAKI-1 renal. In addition, the growth was 80.5% in the experiment with A498 renal; -3.98% (active) in the experiment with CCRF-CEM leukemia; 96.9% in the experiment with MOLT-4 leukemia; 93.8% in the experiment with SR leukemia; 111% in the experiment with RPMI-8226 leukemia; 97.5% in the experiment on OVCAR-8 ovarian. For the same compound, the growth was 88.6% in the experiment with OVCAR-5 ovarian; 105% with OVCAR-4 ovarian; 103% with SK-OV-3 ovarian; 105% with IGROV1 ovarian; 106% with OVCAR-3 ovarian; 100% with HS 578T breast. In addition, the growth in the experiment on NCI/ADR-RES ovarian was 97.2%.

As to `CC(C)C[C@H](NC(=O)Cn1cccc(CNC(=O)c2ccccc2)c1=O)B(O)O`, the growth in the experiment with SK-MEL-2 melanoma was 7.34% (active); with UO-31 renal, 50.9%; in the experiment with TK-10 renal, 16.8%; with ACHN renal, 24.5%; in the experiment with A498 renal, -12.2% (active); with CCRF-CEM leukemia it was 2.66% (active). For the same compound, the growth in the experiment on MOLT-4 leukemia is -7.9% (active); in the experiment with SR leukemia, 16.4%; in the experiment with RPMI-8226 leukemia it was 0.606% (active); with OVCAR-8 ovarian, 54.4%; in the experiment with OVCAR-5 ovarian, 38.8%; in the experiment on OVCAR-4 ovarian, 36.7%. Also, the growth in the experiment with SK-OV-3 ovarian is 58.5%; in the experiment with OVCAR-3 ovarian it was -43.2% (active); in the experiment with HS 578T breast, 16.6%; in the experiment with NCI/ADR-RES ovarian, 103%.
